# This is a sample that favours compounds with a hit; in the whole collection about 5.7% have one here.
# ssDAF12 agonist = S. stercoralis DAF-12 activation, primary screen | HEK293 ssDAF-12/GRIP1 lit1-tk-luc reporter, luminescence; % of 3 µM dafachronic acid response | activation, % at 6.8 µM | hit rate 1% among 370,000;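 active = activation above the mean over all tested compounds plus 3 SD, cut at about 0.9% in these data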;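 also: 0% = DMSO-only wells and 100% = 3 µM delta7-dafachronic acid wells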
# hgDAF12 agonist = hgDAF-12 agonism, primary luciferase screen; HEK293 GAL4-hgDAF12 UAS-luciferase reporter, agonist luminescence; normalized to butyrate control; activation, % at 6.8 µM; hit rate 1.8% among 370,000; AID 687014;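 active = activation above a cutoff set at the mean of all screened compounds plus 3 SD, cut at about 10% in these data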;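 also: 0% = DMSO wells and 100% = sodium butyrate wells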
# hcDAF12 agonist = activators of H. contortus DAF-12 nuclear receptor; hit rate 1.4% among 370,000; HEK293 hcDAF-12 lit1-tk-luc reporter, luminescence; 0% DMSO, 100% Δ7-dafachronic acid; activation, % at 6.8 µM;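 active = activation above the mean of all tested compounds plus 3 SD, cut at about 5.5% in these data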;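 also: 100% = response to 3 µM Δ7-dafachronic acid high control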
# DAX1 inh-1 = NR0B1 (DAX1) inhibition | P51843 | HEK293 Gal4-DAX1 luciferase reporter, luminescence | inhibition, % at 6.75 µM | hit rate 0.99% among 340,000 | AID 504766;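 active = inhibition above the mean over all tested compounds plus 3 SD, cut at about 4.2% in these data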;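 also: 0% = DAX1-transfected cells with DMSO and 100% = empty-vector control cells with DMSO; inhibition shows as a rise in luminescence from relieved DAX1 repression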
# DAX1 inh-2 = inhibitors of DAX1 repression of SF-1 activated StAR promoter; AID 652010; hit rate 1.1% among 370,000; HEK293T StAR-luciferase reporter, SF-1/DAX-1 repression relief; inhibition, % at 6.8 µM;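 active = inhibition above the mean over all tested compounds plus 3 SD, cut at about 3.6% in these data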;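 also: 0% = DAX-1 cells with DMSO and 100% = cells lacking DAX-1 with DMSO; higher inhibition means more luminescence from relief of DAX-1 repression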
# AHR activator = activates the human aryl hydrocarbon receptor | P35869 | AHR-responsive luciferase reporter cells, luminescence | activation, % at 5 µM | hit rate 2.5% among 320,000; in the data active = activation above about 47%;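 also: 0% = vehicle wells and 100% = reference agonist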
# Target sequence (P35869 whole entry, looked up): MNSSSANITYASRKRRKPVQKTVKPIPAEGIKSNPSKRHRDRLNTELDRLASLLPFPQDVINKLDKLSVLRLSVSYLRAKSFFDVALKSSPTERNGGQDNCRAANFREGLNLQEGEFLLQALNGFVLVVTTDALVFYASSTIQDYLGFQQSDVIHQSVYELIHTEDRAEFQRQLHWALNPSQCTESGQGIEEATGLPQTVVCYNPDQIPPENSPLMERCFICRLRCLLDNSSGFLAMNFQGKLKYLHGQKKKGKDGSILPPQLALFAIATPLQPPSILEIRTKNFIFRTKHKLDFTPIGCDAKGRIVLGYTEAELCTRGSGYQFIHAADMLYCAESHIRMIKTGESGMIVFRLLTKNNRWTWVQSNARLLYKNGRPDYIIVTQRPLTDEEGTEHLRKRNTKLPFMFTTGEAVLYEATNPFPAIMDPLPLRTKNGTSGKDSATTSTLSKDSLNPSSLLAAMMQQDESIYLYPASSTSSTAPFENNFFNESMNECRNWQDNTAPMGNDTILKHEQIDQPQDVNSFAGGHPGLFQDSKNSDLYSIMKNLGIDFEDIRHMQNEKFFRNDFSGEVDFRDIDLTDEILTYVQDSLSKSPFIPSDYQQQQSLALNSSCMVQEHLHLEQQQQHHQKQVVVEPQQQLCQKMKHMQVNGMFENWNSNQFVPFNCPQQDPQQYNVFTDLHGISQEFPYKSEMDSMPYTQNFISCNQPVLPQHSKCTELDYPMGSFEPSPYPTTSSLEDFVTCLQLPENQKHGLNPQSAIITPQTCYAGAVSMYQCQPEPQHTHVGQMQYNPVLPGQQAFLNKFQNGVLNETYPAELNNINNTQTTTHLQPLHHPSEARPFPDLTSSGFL
# An asterisk follows results filed as active; . = not tested or not shown.
SMILES,ssDAF12 agonist,hgDAF12 agonist,hcDAF12 agonist,DAX1 inh-1,DAX1 inh-2,AHR activator
CCN(Cc1nc2cc(Cl)ccc2c(=O)[nH]1)C(=O)c1ccc(C)c(NC(=O)c2ccco2)c1,-1.0,-4.8,-1.4,0.3,-0.3,5.4
COc1ccc(-c2[nH]c(-c3ccc(SC)cc3)nc2SCC(=O)Nc2nccs2)cc1,-1.4,2.4,-2.4,-1.0,-1.4,52.4*
COc1ccc(NC(=O)O/N=C/c2ccccc2Cl)cc1,-0.7,1.4,-0.1,1.1,-0.1,1.6
COc1ccc(OC)c(NC(=O)/C=C/c2ccccc2[N+](=O)[O-])c1,-0.7,-0.7,-1.0,-0.8,-0.8,70.9*
COc1ccc(/C(C#N)=C/c2ccccn2)cc1,0.2,12.2*,3.6,1.3,0.9,-3.6
COC(c1ccccc1)c1nnc(CCC(=O)NC2CCCCC2)o1 (configuration not stated),0.1,0.3,-0.7,1.3,-0.1,3.1
NC(=O)/C(=C/c1ccc2c(c1)OCO2)NC(=O)c1ccco1,-0.7,4.6,-0.6,1.9,-0.2,-0.3
Cc1ccc(C)c(N2CCN(S(=O)(=O)c3ccc(-c4cc(C)no4)s3)CC2)c1,-0.6,0.5,-0.2,0.8,0.9,1.3
COc1ccc(NC(=O)/C=C/c2ccccc2[N+](=O)[O-])c(OC)c1,-1.4,-0.9,-2.7,0.3,0.2,76.8*
C[C@@H]1CN([C@@H](C)CO)C(=O)CCCn2cc(nn2)CO[C@H]1CN(C)C(=O)CCC(F)(F)F,-1.1,6.0,0.8,.,0.2,.
CCCCNC(=S)N/N=C/c1ccc(C)s1,-1.0,4.8,0.8,1.1,2.0,74.6*
COc1ccccc1NC(=O)c1ccc(CSc2ncccn2)cc1,.,.,.,.,.,4.7
CC1=NN(c2ccc(C(F)(F)F)cn2)C(=O)C1,-1.1,2.0,2.1,0.7,0.3,50.6*
COc1ccc2nc(NC(C)=O)sc2c1,-0.3,12.3*,1.9,0.0,1.5,6.1
CCN(CC(=O)NC1CCS(=O)(=O)C1)S(=O)(=O)c1cc(C)ccc1C (configuration not stated),-1.1,-0.5,1.3,0.3,1.8,-0.2
N#CCSc1n[nH]c2nc3c(c(=O)n12)C1(CCCC1)Cc1ccccc1-3,-1.0,-1.1,-1.8,-0.4,0.5,51.9*
CC[C@]12CCCN3CCc4c(n(c5ccccc45)[C@@](O)(C(=O)OC)C1)[C@@H]32,-1.0,1.6,-0.6,5.0*,0.8,0.1
CCc1ccc(NC(=S)N2CCCCCCC2)cc1,0.4,10.7*,-0.3,1.2,3.2,4.5
O=c1c2ccccc2oc2ccc(NCCCn3ccnc3)cc12,1.8*,11.2*,4.7,1.2,4.0*,-8.8
COc1ccc(NC(=O)N(C)C[C@@H]2Oc3c(NC(=O)Nc4c(C)noc4C)cccc3C(=O)N([C@@H](C)CO)C[C@@H]2C)cc1,-0.5,1.7,-0.5,0.3,-0.4,-1.0
Cc1cccc(N2CCN(C(=O)CN3C(=O)C4CC=CCC4C3=O)CC2)c1C (configuration not stated),0.4,10.6*,1.6,1.2,1.5,1.7
Cc1ccc2[nH]c(O)c(N=Nc3ccccc3C)c2c1,-0.1,-1.3,4.3,-0.9,-0.2,14.6
COc1ccc(-n2c(C)cc(/C=C3\SC(=S)NC3=O)c2C)cc1,-1.0,-0.3,-0.4,2.2,-0.1,3.9
COc1ccc(-c2nc(-c3cccc(C)c3)no2)cc1OC,.,.,.,0.4,.,-6.9
COc1ccc(C(=O)Nc2nccs2)cc1,-0.2,9.6,3.0,5.7*,1.6,2.8
Cc1ccc(NC(=O)c2cc(-c3ccco3)on2)cc1C,-0.2,12.5*,1.7,2.4,-0.2,-5.4
O=c1oc2ccccc2cc1-c1nc2c(s1)CCc1ccccc1-2,-0.1,3.5,1.9,-0.9,-0.3,71.2*
O=C(O)c1ccccc1N/N=C/c1c(Sc2nnnn2-c2ccccc2)nc2ccccn2c1=O,0.0,-1.6,-1.0,-0.3,1.7,1.6

# Screening results (PubChem)
